Over roughly 59,000 sequences, the read-out has its median near -0.00055; the lowest 2% begin near -2. This excerpt belongs to a sample that is enriched for the lowest values.

A short description of the experiment: Identification of proteins required for the processing of the EWS-FLI1 nascent transcript.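 Also: robust z of luciferase light less the median z of siRNAs with the same seed.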 To be noted: TC32 Ewing sarcoma NR0B1-luc vs CMV-luc (EWS-FLI1 target promoter against control promoter), 48 h; screened at 20 nM (by protocol). A digest of the protocol:
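Readout: OneGlo luminescence, 48 h post-transfection, TC32-NR0B1-luc vs TC32-CMV-luc in parallel. siRNA 20 nM final, RNAiMax lipid, 600 cells/well; z-score-MAD transformed, then seed-adjusted.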
Regarding UAACUUCAAACCGAUUUCU against TRMU, the seed-corrected z-score was found to be -0.389.

UUAGGGAUGAACCAAGGCA against ATP6V0E1 displayed a seed-corrected z-score of 0.122.

With UCUGGUUCCAGGUUGCUUA against SFXN3, the seed-corrected z-score is -2.37.

Sequence UACGUUAAAAGGCAGGACA against CDKN2A registered a seed-corrected z-score of -0.998.

Sequence UCAUGGGACGGCAUAACUG against SPDYE3 gave a seed-corrected z-score of -0.601.

The sequence UUCCUUCCAGCUGUAGGCC against CHRM1 came in with a seed-corrected z-score of -2.17.

Sequence UCUUAGUUUCCAACGAUCC against SZT2 came in with a seed-corrected z-score of -0.791.

Turning to AUAUUUCAUAUAGGCGAUG against PLA2G10, the seed-corrected z-score is -0.215.

In the case of UGGAAUAUAAAACCCGUGC against FUNDC2P2, the seed-corrected z-score was -0.0349.

Consider UAACUUGAUAACAGGUGCC against OR10T2, for which the seed-corrected z-score was -5.77.

Consider UAUAGAGCUGCCGUCUCCG against ESRP2, for which the seed-corrected z-score came out at -0.989.

The sequence UCGUUGUAUAAUUUUGCCC against WDR17 came in with a seed-corrected z-score of -1.13.

Sequence UCGCUGAUCAGCAUGACCU against ITFG2 displayed a seed-corrected z-score of -0.4.

Consider AUAUCAAUUGUUAUCUUGC against ANKRD30A, for which the seed-corrected z-score is 0.895.

As to CAUGGUCUCAGUCAGCAUG against CBY3, the seed-corrected z-score was -2.21.

Sequence UUUCGAAUACCAGCUAUCC against KLHL7 had a seed-corrected z-score of 0.0747.

With AUCUUUACAAAUACCCUGC against BCL11A, the seed-corrected z-score was -0.136.

Sequence UUUACGUCCAAAGUAGCAC against SEC23B had a seed-corrected z-score of -0.0983.

The sequence UGUGCCUUUCUGACGAUGG against SBK2 yielded a seed-corrected z-score of 0.535.

With UUCACGUUCAUUGCAGUCU against RAB5C, the seed-corrected z-score was -1.4.

Sequence ACCGUGUUCAGAUAGCCUG against RACK1 had a seed-corrected z-score of -1.01.

UCUGUGAGGAAUGCUGUCC against RFT1 had a seed-corrected z-score of -2.48.

UGUCAUAUACGCUCCAUAC against EYA4 returned a seed-corrected z-score of -0.104.

UGUCCAUGAAAUUUCUCUG against ARL2BP registered a seed-corrected z-score of 1.12.

On to UUGGGUACCUCAGUCCACA against SNRPD2, for which the seed-corrected z-score was -2.98.

In turn, UCUUCUAUCUUGCACAUUG against NLRP9 gave a seed-corrected z-score of 0.587.

With UACUUUUGAUGCACUAGUC against ETAA1, the seed-corrected z-score was found to be -1.14.

In the case of AAAUUUACCUAUGUUCUUC against PBX1, the seed-corrected z-score was 2.08.

The sequence AGUGUCUCUACUCAGGUUC against CSF2 had a seed-corrected z-score of 1.91.

On to UACGAUAUCAGCAUUGCAG against CNOT6, for which the seed-corrected z-score was 0.29.

UGAUGUACUCCACUGAUGC against TFEC: the seed-corrected z-score came out at -0.552.

For the sequence AAAAAUAUCUGUGAUUCUG against WNK1, the seed-corrected z-score was 0.399.

As for UGUUGUAGUGGGCCAGACG against HIST1H2BG, the seed-corrected z-score is -2.35.

For UAGAAUGUCAGUUGGUUCC against MID1IP1, the seed-corrected z-score was 0.366.

As for UCUGAAUCCACUAACACUG against TMEM87B, the seed-corrected z-score is -0.0559.

The sequence UUGCGACUCAUGAAAUGGG against INO80 came in with a seed-corrected z-score of 0.511.

In turn, UUUAUUUAGGGAGCUCCAG against ETHE1 gave a seed-corrected z-score of 0.835.

For AUAGGUGCGACUCUCAUCC against SYMPK, the seed-corrected z-score is -2.35.

Sequence UCGCGGAUCUCCUUUGUGG against HMGN2P18 returned a seed-corrected z-score of -0.51.

In turn, UAUGAUUUAAUCACCUCCU against LOC653513 gave a seed-corrected z-score of 0.00911.

Sequence UGGUUGUUCAACGCUGUAG against MEA1 had a seed-corrected z-score of -0.557.

UGCUAUAGCACCAACAGCC against CLCN5 returned a seed-corrected z-score of -2.8.

UUCUCGUCGAGGUAGAUUU against ITM2C had a seed-corrected z-score of 0.584.

With UUGUAUACAAGUGUCCACC against KCTD6, the seed-corrected z-score is -2.54.

Sequence AAUAAAGACGGAUUUAUUC against HTATIP2 showed a seed-corrected z-score of 0.204.

The sequence AUGGUGUCAAGAAUAAGGC against ROPN1L came in with a seed-corrected z-score of 1.14.

Turning to UUUGUUUCGCUGGUCUUUG against RYBP, the seed-corrected z-score is -2.49.

With UAGAUGUUGACGCCCAUGG against MRPL54, the seed-corrected z-score amounted to 0.63.

UAGCUAUUACCUUACAUUG against HRG came in with a seed-corrected z-score of 0.409.

Consider AAUUUGUUCACGUAAACUU against POU3F2, for which the seed-corrected z-score is 0.623.

In turn, UCUGUCGAUAGUCUUCUCG against STIP1 returned a seed-corrected z-score of 0.345.

In the case of UGGAGUUCUUAUAAAAUGC against C15orf43, the seed-corrected z-score is -0.277.

With UUUUUCUCGAUCUGCUUCC against CCDC64, the seed-corrected z-score was -2.13.

For the sequence UGUAAUUAUACCAAUGUAG against EEF1B2P5, the seed-corrected z-score is -2.11.

As to AUAGUGUAAAGAACAUCCG against HNRNPL, the seed-corrected z-score is 2.46.

Sequence AAAGAUAUCAGGCACCCAG against GABRR3 displayed a seed-corrected z-score of 0.633.

GAUAGUUGUAGGGUGUGGC against NDUFA3P3 gave a seed-corrected z-score of 0.165.

With AUGCUAGUCAAAAGAAUCG against FBXO40, the seed-corrected z-score is 0.266.

In turn, UAUUCUAUUGGGUCACUGG against DYDC2 came in with a seed-corrected z-score of 0.409.

For the sequence UAGGUGAACAUCAUGACGC against ITGB5, the seed-corrected z-score worked out at -0.131.

AUUCUUACCACAACUAUCC against SRP14 had a seed-corrected z-score of -0.807.

UACUGUCCCAAUGGUCAGC against EZH2: the seed-corrected z-score is -2.1.

For the sequence AGAAGCAUCAUGGAGGUAG against COX14, the seed-corrected z-score was -1.26.

UAUUAUUGAUGCGACAUCC against CNGB3 showed a seed-corrected z-score of 0.631.

Sequence UAUUAUUCGACUCAUGGUC against EFCAB2 showed a seed-corrected z-score of -2.54.

Turning to AAUGGUGUCAGUUCCUCUG against ETFA, the seed-corrected z-score was 0.854.

The sequence UUGAGUGCAACUUCAAGUC against OPTN displayed a seed-corrected z-score of 2.17.

With AGACAGAUGCGUUUGAUUC against PYDC2, the seed-corrected z-score came out at 0.835.

AUUAGAACUACAGCUCUCG against LOC648999: the seed-corrected z-score was 0.638.

Take UGUCUUCGCACUCUUAUCC against IFRD1: the seed-corrected z-score was -2.25.

In the case of UAUGUGGUUAGUCCGUGUG against GTF3C1, the seed-corrected z-score is 0.362.

Turning to UUCUUGAAAUCCAACCACC against ACSM6, the seed-corrected z-score is 0.592.

In turn, AUUGGAGGCACUGCACUCG against NTM gave a seed-corrected z-score of 0.224.

As to AUAACUACAGCAUCAGAGG against WDR60, the seed-corrected z-score is 0.989.

In turn, UCGCGGAUCAGAAAGGUGC against SOCS3 returned a seed-corrected z-score of -1.04.

UCCAUGUUGUCGAUCAUCU against RGS9BP returned a seed-corrected z-score of -2.21.

AGAGUGACCAGUCCGGUAG against CIDEA came in with a seed-corrected z-score of 0.43.

For the sequence AUGUUUUCGCUGGAGUUGG against SSBP4, the seed-corrected z-score was determined as 0.9.

In the case of UUUGCAGCUAGUGAUGCGC against ABHD8, the seed-corrected z-score was -0.567.

In the case of UUGCUAUUCCUCCUGGUAG against IRF2BP2, the seed-corrected z-score is -0.0854.

In the case of AGAGUUUCCUGAGUCUUCU against TPD52L2, the seed-corrected z-score is -2.41.

UUUAGCAACAGAGUCCACC against MAP2K6 registered a seed-corrected z-score of 0.538.

Regarding ACAGUUAGUAUUGUACUUG against ZNF280C, the seed-corrected z-score came out at 0.315.

Turning to UUCGGGAAAGUAGUCAUGA against NSFL1C, the seed-corrected z-score came to 0.0545.

The values are drawn from PubChem BioAssay AID1159506 (National Center for Advancing Translational Sciences (NCATS), 2015).
